Assay results as given in PubChem BioAssay (NCI).
This is part of a sample that, as a whole, favours compounds with a hit. Of some 79,000 tested, about 15% had one in any assay. Unmarked numbers belong to inactive results. The source made the active and inactive calls. Cut-off read from the data, not from the text of the source: active = growth inhibition above about 70%; inactive = the rest.

Test: NCI Yeast Anticancer Drug Screen. Data for the mgt1 strain (AID 153)
Details: S. cerevisiae mgt1 mutant growth inhibition; at 1.2 µM; stronger effect = higher value
Method in brief: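 Compounds were applied to mgt1 mutant yeast, and growth was then compared against vehicle-treated control cultures to give percent inhibition.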

Structure (SMILES) | growth inhibition [%]
CC1(C)[C@@H]2CC[C@]1(C)[C@H](OC(=O)CSC#N)C2 | 1
S=C(N/N=C(/c1ccccc1)c1ccccn1)N1CCCCCC1 | -5
Cc1ccc2[nH]c3c(C)c4cc[n+](C)cc4c(C)c3c2c1 | -18
CNC(=O)OCc1c(COC(=O)NC)c(-c2ccc(-c3ccccc3)cc2)n(C)c1C | -11
COc1ccccc1/C=C1\Sc2scc(-c3cccc([N+](=O)[O-])c3)[n+]2C1=O | 63
O=[N+]([O-])c1ccc2c(c1)C(N1CCN(CCO)CC1)Cc1ccc(F)cc1S2 (stereo not drawn) | -1
Cc1ccc(CCC2=CCCc3c2ccc2ccccc32)cc1 | -4
O=[N+]([O-])c1cccc2nccc(NCCCO)c12 | -24
Cc1ccc(-n2cc(-c3ccc(Cl)cc3)c(C#N)c2N)cc1 | 1
Cc1ccc(S/N=C\c2ccccc2O)cc1 | 2
O=C(O)C1OC1(c1cccc(Cl)c1)c1ccccc1Cl (stereo not drawn) | 17
NC(=S)N/N=C\c1nccc2ccccc12 | -2
Clc1cccc(C(Nc2nncs2)Nc2nncs2)c1Cl | 0
O=C(OCC=C1CCCC1)c1cc([N+](=O)[O-])cc([N+](=O)[O-])c1 | -1
O=C(Nc1ccccc1)C(=O)C(C(=O)c1ccccc1)C(c1ccccc1)c1ccccc1 (stereo not drawn) | 2
N#CN1C2CCC1CC(=O)C2 | -8
COc1ccccc1C(=O)OCC1CCCN2CCCCC12 (stereo not drawn) | 23
CCNc1nnc(CSc2nc(-c3ccccc3)c(-c3ccccc3)[nH]2)s1 | -9
O=C1c2ccccc2-c2n[nH]c3cccc1c23 | -40

Same assay, conditions: S. cerevisiae mgt1 mutant growth inhibition; at 3.7 µM; stronger effect = higher value

Structure (SMILES) | growth inhibition
CCC/C(Cl)=N\OC(=O)Nc1cccc(C(F)(F)F)c1 | 37%
[O-][n+]1c2ccc(O)cc2nc2ccc(Cl)cc21 | 22%
Clc1ccccc1C1OC1c1ccccc1Cl (stereo not drawn) | -90%
c1ccc2c(c1)c1ncccc1c1nccnc21 | 0%
CC(=O)Nc1ccc2c(c1)C(=Nc1ccc(C(=O)O)cc1)c1ccccc1-2 | -5%
COc1ccc(OC)c2cc3ccccc3cc12 | 14%
COc1cc(C2c3cc4c(cc3OC(NNc3ccccc3)C2C)OCO4)cc(OC)c1OC (stereo not drawn) | 23%
O=C1c2cc([N+](=O)[O-])ccc2-c2cccc(F)c21 | -5%
CCCCCCCCCCCC(=O)N(C)C | 3%
CCCCCCCCCCCC1=C(O)C(=O)C=C(O)C1=O | -5%
Cc1ccc(CSC(N)=Nc2ccccc2)cc1C | -1%
CCCCCCCCCCC1CCC(=O)O1 (stereo not drawn) | -1%
O=[N+]([O-])c1cc(CCl)ccc1CCl | 2%
Nc1ccc2c(c1)C(=O)c1cccc(N)c1C2=O | 4%
CCCCCCCCCCNC(=O)OCC | -11%
CC1=C(C)Cc2c(O)ccc(O)c2C1 | 2%
COc1ccc2c(c1)C(=O)c1ccccc1C2 | 2%
CCC(=O)OCCn1c2nc(=O)[nH]c(=O)c-2nc2cc(C)c(C)cc21 | -8%
O=C(OCCN1CCCCCC1)C(c1ccsc1)C1CCCCC1 (stereo not drawn) | 21%
Oc1c(Br)cc(Br)cc1C1CCCCC1 | 13%

Structure (SMILES) | growth inhibition
CC1(C)[C@@H]2CC[C@]1(C)[C@H](OC(=O)CSC#N)C2 | 2%
S=C(N/N=C(/c1ccccc1)c1ccccn1)N1CCCCCC1 | -7%
Cc1ccc2[nH]c3c(C)c4cc[n+](C)cc4c(C)c3c2c1 | -15%
CNC(=O)OCc1c(COC(=O)NC)c(-c2ccc(-c3ccccc3)cc2)n(C)c1C | -5%
COc1ccccc1/C=C1\Sc2scc(-c3cccc([N+](=O)[O-])c3)[n+]2C1=O | 98% (active)
O=[N+]([O-])c1ccc2c(c1)C(N1CCN(CCO)CC1)Cc1ccc(F)cc1S2 (stereo not drawn) | -3%
Cc1ccc(CCC2=CCCc3c2ccc2ccccc32)cc1 | -3%
O=[N+]([O-])c1cccc2nccc(NCCCO)c12 | -9%
Cc1ccc(-n2cc(-c3ccc(Cl)cc3)c(C#N)c2N)cc1 | -4%
Cc1ccc(S/N=C\c2ccccc2O)cc1 | -1%
O=C(O)C1OC1(c1cccc(Cl)c1)c1ccccc1Cl (stereo not drawn) | 16%
NC(=S)N/N=C\c1nccc2ccccc12 | -6%
Clc1cccc(C(Nc2nncs2)Nc2nncs2)c1Cl | 0%
O=C(OCC=C1CCCC1)c1cc([N+](=O)[O-])cc([N+](=O)[O-])c1 | -1%
O=C(Nc1ccccc1)C(=O)C(C(=O)c1ccccc1)C(c1ccccc1)c1ccccc1 (stereo not drawn) | 1%
N#CN1C2CCC1CC(=O)C2 | -10%
COc1ccccc1C(=O)OCC1CCCN2CCCCC12 (stereo not drawn) | 15%
CCNc1nnc(CSc2nc(-c3ccccc3)c(-c3ccccc3)[nH]2)s1 | -11%
O=C1c2ccccc2-c2n[nH]c3cccc1c23 | -32%
